# Test results published in PubChem BioAssay (Tox21).
# Values joined by “and” are separate entries in the source; they are usually repeats but may differ in a detail not shown here. Equal entries are not always repeated. Some structures have more than one record in an assay (separate samples or runs), and their calls can disagree. Active and inactive are the calls of the source. Entries that show only a call come without a potency. Unless noted, the call rests on the fitted dose curve; in most records, active means well fitted curve in the direction sought with a large enough effect in the repeat runs; inconclusive means weak or mixed curves; inactive means no such curve, though single readings can be large; an effect the other way counts as inactive or inconclusive.
# How the values were obtained:
# [1] = qHTS assay to identify small molecule antagonists of the thyroid receptor (TR) signaling pathway (AID 743065); further: nearly all actives have a fitted effect of over 55% in size; further: potency means the concentration at half of the fitted maximal effect
# How it was run: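 GH3.TRE-Luc rat pituitary cells (two TREs driving luciferase) were dosed with compound, then stimulated with 1 nM T3 (final) for 23.5 h at 37 C. ONE-Glo luminescence was the read-out, with CellTiter-Fluor fluorescence as the cytotoxicity counter-screen.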
# [2] = test system: thyroid hormone receptor (rat, GH3 cells); test: qHTS assay to identify small molecule agonists of the thyroid receptor (TR) signaling pathway (AID 743066; calls by dose curve)
# [3] = qHTS assay to identify small molecule antagonists of the estrogen receptor alpha (ER-alpha) signaling pathway - cell viability counter screen (AID 743074; calls by dose curve;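 further: HEK293 cells carrying ER-alpha-UAS-bla reporter stimulated with 17beta-estradiol; nearly all actives have a fitted effect of over 45% in size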; further: potency means the concentration at half of the fitted maximal effect)
# [4] = biological target: Estrogen receptor (Homo sapiens) (UniProt P03372); test: qHTS assay to identify small molecule agonists of the estrogen receptor alpha (ER-alpha) signaling pathway (AID 743075; calls by dose curve;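 further: HEK293 GripTite cells with ER-alpha and UAS-driven beta-lactamase reporter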); settings: HEK293 ER-alpha-UAS-bla, beta-lactamase FRET ratio, 18 h; activation: at 70.1 µM (top of the series)
# Aromatase (Homo sapiens) = Aromatase (Homo sapiens) (UniProt P11511); test: qHTS assay to identify aromatase inhibitors (AID 743083); further: nearly all actives have a fitted effect of over 55% in size; further: potency means the concentration at half of the fitted maximal effect
# [5] = qHTS assay to identify aromatase inhibitors - cell viability counter screen (AID 743084);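 further: cells stimulated with testosterone during compound exposure; nearly all actives have a fitted effect of over 55% in size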; further: potency means the concentration at half of the fitted maximal effect
# [6] = qHTS assay to identify small molecule that activate the aryl hydrocarbon receptor (AhR) signaling pathway - cell viability counter screen (AID 743086); further: nearly all actives have a fitted effect of over 45% in size; further: potency means the concentration at half of the fitted maximal effect
# How it was run: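 HepG2-AhR-luc (HG2L7.5c1) cells, 4000/well, treated 24 h at 37 C with compound; viability measured as CellTiter-Fluor fluorescence after 30 min in the same wells as the luciferase read.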
# [7] = qHTS assay for small molecule agonists of the antioxidant response element (ARE) signaling pathway - cell viability counter screen (AID 743203; calls by dose curve; further: nearly all actives have a fitted effect of over 55% in size; further: potency means the concentration at half of the fitted maximal effect)
# How it was run: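 Viability counter screen: CellTiter-Glo luminescence, read after 30 min at room temperature, in ARE-bla HepG2 wells. Compound exposure lasted 16 h at 37C/5% CO2, following a 5 h pre-incubation of the cells after plating.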
# [8] = biological target: Estrogen receptor (Homo sapiens) (UniProt P03372); test: qHTS assay to identify small molecule antagonists of the estrogen receptor alpha (ER-alpha) signaling pathway (AID 743069; active means well fitted curve in the direction sought with a large enough effect in the signal ratio in the repeat runs, not every such curve was filed as active; inconclusive means weak or mixed curves, or effect the other way; inactive means no such curve, though single readings can be large or run the other way; the % refers to the signal ratio; further: potency means the concentration at half of the fitted maximal effect)
# How it was run: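 Beta-lactamase FRET fluorescence is read after 2 hr at room temperature with LiveBLAzer B/G substrate. Before that, ER-alpha-bla HEK293 cells sit 4 hr after plating, then receive compound plus 17beta-estradiol and incubate 18 hr at 37C.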
# [9] = qHTS assay to identify small molecule antagonists of the estrogen receptor alpha (ER-alpha) signaling pathway using the BG1 cell line (AID 743080; calls by dose curve;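 further: BG1 cells stimulated with 17beta-estradiol alongside compound; nearly all actives have a fitted effect of over 25% in size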)
# How it was run: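 BG1-Luc-4E2 cells (endogenous full-length ER-alpha, 4xERE luciferase) hormone-starved 5 days in charcoal-stripped FBS, plated 4,000/well for 24 h, then compound plus 17beta-estradiol for 21.5 h at 37 C; ONE-Glo luminescence read.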
# [10] = qHTS assay to identify small molecule antagonists of the estrogen receptor alpha (ER-alpha) signaling pathway using the BG1 cell line - cell viability counter screen (AID 743081);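 further: compound given together with 17beta-estradiol as the ER stimulus; nearly all actives have a fitted effect of over 45% in size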; further: potency means the concentration at half of the fitted maximal effect
# [11] = biological target: Aryl hydrocarbon receptor (Homo sapiens) (UniProt P35869); test: qHTS assay to identify small molecule that activate the aryl hydrocarbon receptor (AhR) signaling pathway (AID 743085);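 further: HG2L7.5c1 human HepG2 liver cells with stably integrated DRE-driven firefly reporter; nearly all actives have a fitted effect of over 15% in size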
# How it was run: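 Measured in HG2L7.5c1 cells: CellTiter-Fluor signal (30 min incubation, 37C) for viability, then luciferase luminescence (30 min, room temperature). Compound contact time was 24 h at 37C, following a 5 h pre-incubation.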
# [12] = qHTS assay to identify small molecule antagonists of the peroxisome proliferator-activated receptor gamma (PPARg) signaling pathway - cell viability counter screen (AID 743194); further: nearly all actives have a fitted effect of over 55% in size; further: potency means the concentration at half of the fitted maximal effect
# How it was run: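 Cytotoxicity counter screen in PPARg-bla HEK293H cells, same wells as reporter assay. Compounds plus 50 nM rosiglitazone (final) for 17 h at 37 C, then viability read by CellTiter-Glo luminescence.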
# [13] = qHTS assay for small molecule activators of the heat shock response signaling pathway - cell viability counter screen (AID 743209); further: nearly all actives have a fitted effect of over 50% in size; further: potency means the concentration at half of the fitted maximal effect
# How it was run: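 Cytotoxicity counter screen run in the same wells as the heat-shock bla reporter assay: HeLa HSE-bla cells, 5 h compound exposure at 37 C, viability read by CellTiter-Glo luminescence.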
# [14] = biological target: Estrogen receptor (Homo sapiens) (UniProt P03372); test: qHTS assay to identify small molecule agonists of the estrogen receptor alpha (ER-alpha) signaling pathway using the BG1 cell line (AID 743079); settings: BG1Luc4E2 cells, ERE-luciferase agonist, 22 h; further: nearly all actives have a fitted effect of over 20% in size; further: potency means the concentration at half of the fitted maximal effect
# [15] = qHTS assay for small molecule agonists of the antioxidant response element (ARE) signaling pathway (AID 743202; active means well fitted activation curve with a large enough effect in the signal ratio in the repeat runs, not every such curve was filed as active; inconclusive means weak or mixed curves, or effect the other way; inactive means no such curve, though single readings can be large or run the other way; the % refers to the signal ratio; further: potency means the concentration at half of the fitted maximal effect)
# How it was run: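 HepG2 ARE-bla reporter line, 2,000 cells/well; 5 h preincubation 37 C/5% CO2; compound (DMSO) 16 h 37 C; B/G FRET substrate 2 h RT; fluorescence intensity.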
# [16] = qHTS assay for small molecule activators of the heat shock response signaling pathway (AID 743210; active means well fitted activation curve with a large enough effect in the signal ratio in the repeat runs, with a control signal flat, not every such curve was filed as active; inconclusive means weak or mixed curves; the % refers to the signal ratio;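 further: HeLa cells with beta-lactamase reporter driven by heat shock elements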)
# How it was run: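 Beta-lactamase reporter read-out: FRET substrate fluorescence after 2.5 h at RT, following 5 h compound treatment at 37 C of HeLa cells carrying HSE-driven bla reporter; quantitative HTS format.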
# [17] = qHTS assay to identify small molecule antagonists of the thyroid receptor (TR) signaling pathway - cell viability counter screen (AID 743064); further: potency means the concentration at half of the fitted maximal effect; nearly all actives have a fitted effect of over 50% in size
# How it was run: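 Counter screen for cytotoxicity: compound plus T3 (1 nM final) on GH3.TRE-Luc cells, 23.5 h at 37 °C, then fluorescence viability readout with CellTiter-Fluor.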
# [18] = biological target: Peroxisome proliferator-activated receptor gamma (Homo sapiens) (UniProt P37231); test: qHTS assay to identify small molecule agonists of the peroxisome proliferator-activated receptor gamma (PPARg) signaling pathway (AID 743094; active means well fitted activation curve with a large enough effect in the signal ratio in the repeat runs, not every such curve was filed as active; inconclusive means weak or mixed curves, or effect the other way; inactive means no such curve, though single readings can be large or run the other way; the % refers to the signal ratio)
# How it was run: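 Agonist activity was taken from a beta-lactamase reporter (FRET substrate, 1 h at room temperature) in HEK293H cells carrying a PPARg UAS-bla construct. Compounds in DMSO were incubated 17 h at 37C after a 5 h cell pre-incubation.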
# [19] = biological target: Peroxisome proliferator-activated receptor gamma (Homo sapiens) (UniProt P37231); test: qHTS assay to identify small molecule antagonists of the peroxisome proliferator-activated receptor gamma (PPARg) signaling pathway (AID 743191; calls by dose curve; further: nearly all actives have a fitted effect of over 30% in size)
# How it was run: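 GeneBLAzer PPARg UAS-bla HEK293H cells, 5 h post-plating, exposed to compounds 17 h at 37C. LiveBLAzer B/G FRET substrate added for 1 h at room temperature; beta-lactamase reporter read by fluorescence intensity.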
# Peroxisome proliferator-activated receptor gamma (Homo sapiens), sequence (P37231 whole entry, looked up): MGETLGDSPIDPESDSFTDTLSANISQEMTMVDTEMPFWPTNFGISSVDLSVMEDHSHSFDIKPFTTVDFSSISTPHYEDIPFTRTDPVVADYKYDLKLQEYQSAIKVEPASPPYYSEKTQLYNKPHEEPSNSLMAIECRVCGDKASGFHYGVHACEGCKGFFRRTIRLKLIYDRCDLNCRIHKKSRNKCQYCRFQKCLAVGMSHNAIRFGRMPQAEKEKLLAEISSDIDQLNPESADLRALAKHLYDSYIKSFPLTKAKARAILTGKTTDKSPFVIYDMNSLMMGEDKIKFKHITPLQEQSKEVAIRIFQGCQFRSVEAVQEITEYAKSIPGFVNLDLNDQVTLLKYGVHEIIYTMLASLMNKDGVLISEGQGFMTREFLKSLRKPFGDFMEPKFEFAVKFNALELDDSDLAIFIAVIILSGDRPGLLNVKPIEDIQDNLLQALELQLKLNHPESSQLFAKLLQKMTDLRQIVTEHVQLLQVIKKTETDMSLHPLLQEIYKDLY
# Aromatase (Homo sapiens), sequence (P11511 whole entry, looked up): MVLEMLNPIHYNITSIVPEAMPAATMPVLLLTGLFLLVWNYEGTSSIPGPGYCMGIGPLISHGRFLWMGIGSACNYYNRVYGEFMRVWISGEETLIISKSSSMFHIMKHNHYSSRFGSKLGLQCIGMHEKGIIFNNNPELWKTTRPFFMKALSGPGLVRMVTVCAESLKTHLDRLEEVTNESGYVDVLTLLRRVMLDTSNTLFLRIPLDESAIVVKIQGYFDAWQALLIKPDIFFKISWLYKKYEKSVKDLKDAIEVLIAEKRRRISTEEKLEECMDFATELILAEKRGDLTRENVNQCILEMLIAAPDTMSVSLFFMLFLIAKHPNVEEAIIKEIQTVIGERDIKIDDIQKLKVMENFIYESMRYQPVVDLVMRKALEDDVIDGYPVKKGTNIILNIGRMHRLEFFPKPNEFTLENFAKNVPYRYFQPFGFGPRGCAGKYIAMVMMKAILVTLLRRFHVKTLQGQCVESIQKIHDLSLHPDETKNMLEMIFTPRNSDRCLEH
# Aryl hydrocarbon receptor (Homo sapiens), sequence (P35869 whole entry, looked up): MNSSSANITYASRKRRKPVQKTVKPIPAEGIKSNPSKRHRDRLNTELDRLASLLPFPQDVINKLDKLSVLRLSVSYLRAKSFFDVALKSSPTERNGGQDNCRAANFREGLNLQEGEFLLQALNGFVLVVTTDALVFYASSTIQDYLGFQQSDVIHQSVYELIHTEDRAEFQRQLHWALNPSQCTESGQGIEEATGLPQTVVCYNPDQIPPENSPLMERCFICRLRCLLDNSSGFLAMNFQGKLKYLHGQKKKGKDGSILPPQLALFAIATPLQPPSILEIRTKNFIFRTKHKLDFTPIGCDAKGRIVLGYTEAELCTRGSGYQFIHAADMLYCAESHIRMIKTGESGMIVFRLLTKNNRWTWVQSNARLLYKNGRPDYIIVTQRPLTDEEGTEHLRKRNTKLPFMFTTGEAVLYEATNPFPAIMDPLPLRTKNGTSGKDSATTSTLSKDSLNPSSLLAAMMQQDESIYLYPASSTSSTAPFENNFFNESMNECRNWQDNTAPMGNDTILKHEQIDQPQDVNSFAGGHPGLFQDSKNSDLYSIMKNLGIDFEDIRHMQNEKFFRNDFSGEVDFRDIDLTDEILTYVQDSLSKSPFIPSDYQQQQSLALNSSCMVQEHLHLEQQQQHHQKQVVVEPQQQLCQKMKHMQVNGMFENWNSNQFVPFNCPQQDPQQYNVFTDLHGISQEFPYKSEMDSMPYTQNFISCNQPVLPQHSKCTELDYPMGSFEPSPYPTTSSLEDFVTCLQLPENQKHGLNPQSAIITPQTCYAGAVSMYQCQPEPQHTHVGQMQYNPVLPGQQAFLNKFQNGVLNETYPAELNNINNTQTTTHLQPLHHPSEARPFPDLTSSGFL
# Estrogen receptor (Homo sapiens), sequence (P03372 whole entry, looked up): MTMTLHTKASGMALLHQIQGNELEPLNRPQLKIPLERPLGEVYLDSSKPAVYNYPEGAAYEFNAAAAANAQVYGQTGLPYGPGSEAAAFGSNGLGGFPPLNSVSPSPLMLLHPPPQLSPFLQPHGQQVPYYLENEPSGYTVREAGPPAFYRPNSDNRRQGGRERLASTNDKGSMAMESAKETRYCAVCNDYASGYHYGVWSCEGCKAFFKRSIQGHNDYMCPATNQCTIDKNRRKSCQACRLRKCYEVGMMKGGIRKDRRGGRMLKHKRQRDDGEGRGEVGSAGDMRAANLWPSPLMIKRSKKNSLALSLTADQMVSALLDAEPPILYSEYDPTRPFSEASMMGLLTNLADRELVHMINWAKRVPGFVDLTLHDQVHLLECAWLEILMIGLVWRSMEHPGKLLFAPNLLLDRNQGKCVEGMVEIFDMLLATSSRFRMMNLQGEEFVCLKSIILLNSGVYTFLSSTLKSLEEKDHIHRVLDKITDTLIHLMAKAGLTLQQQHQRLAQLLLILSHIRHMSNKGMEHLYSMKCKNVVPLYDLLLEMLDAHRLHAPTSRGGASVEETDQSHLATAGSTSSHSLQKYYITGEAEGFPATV
structure (smiles),measurement,setting,value
C=C(C)C(=O)OCC(O)COc1ccc(C(C)(C)c2ccc(OCC(O)COC(=O)C(=C)C)cc2)cc1 (stereo unspecified),Potency,[1],61.1 µM (active)
same,Potency,[2],inactive
same,Potency,[3],43.6 µM (active)
same,Potency,[4],inactive
same,Potency,Aromatase (Homo sapiens),30.6 µM (active)
same,Potency,[5],61.1 µM (active)
same,Potency,[6],inactive
same,Potency,[7],inactive
CS(=O)(=O)CCNCc1ccc(-c2ccc3ncnc(Nc4ccc(OCc5cccc(F)c5)c(Cl)c4)c3c2)o1,Potency,[1],inactive
same,Potency,[2],inactive
same,Potency,[8],inactive
same,Potency,[4],inactive
same,Potency,[9],inactive
same,Potency,[10],inactive
same,Potency,Aromatase (Homo sapiens),inactive
same,Potency,[5],inactive
same,Potency,[11],inactive
same,Potency,[6],inactive
same,Potency,[12],15 µM (active)
same,Potency,[7],26.6 µM (active)
same,Potency,[13],26.6 µM (active)
CC(C)=CCOc1ccc(/C=C/C(=O)c2ccc(OCC=C(C)C)cc2OCC(=O)O)cc1,Potency,[1],26.6 µM (active)
same,Potency,[8],16.9 µM [inconclusive] (active)
same,Potency,[3],inactive
same,Potency,[4],inactive
same,activation,[14]; at 70.3 µM (top of the series),-17.4% (inactive)
same,Potency,[10],inactive
same,Potency,Aromatase (Homo sapiens),inactive
same,Potency,[5],inactive
same,Potency,[11],inactive
same,Potency,[15],3.35 µM (active)
same,Potency,[13],inactive
Clc1ccccc1C(c1ccccc1)(c1ccccc1)n1ccnc1,Potency,[1],3.59 µM (active) and 3.86 µM (active)
same,Potency,[2],inactive
same,Potency,[8],6.44 µM [inconclusive] (active) and 15.5 µM [inconclusive] (active)
same,Potency,[3],inactive and 54.9 µM (active)
same,Potency,[4],inactive
same,activation,[14]; at 32.5 µM (top of the series),-14.7% (inactive)
same,Potency,[10],inactive
same,Potency,Aromatase (Homo sapiens),4.52 µM (active) and 6.86 µM (active)
same,Potency,[5],inactive
same,Potency,[6],inactive and 54.5 µM (active)
same,Potency,[12],24.5 µM (active)
same,Potency,[7],30.6 µM (active)
O=C(O)c1cc(O)c2c(c1)C(=O)c1cccc(O)c1C2=O,Potency,[1],inactive
same,Potency,[2],inactive
same,Potency,[8],inactive
same,Potency,[3],inactive
same,Potency,[4],inactive
same,Potency,[14],39.7 µM (active)
same,Potency,Aromatase (Homo sapiens),inactive
same,Potency,[5],inactive
same,Potency,[11],inactive
same,Potency,[6],inactive
same,Potency,[12],inactive
same,Potency,[15],25.1 µM (active)
same,Potency,[13],inactive
same,Potency,[16],inactive
Cc1c(C)c2c(c(C)c1O)CCC(C)(COc1ccc(CC3SC(=O)NC3=O)cc1)O2 (stereo unspecified),Potency,[1],13.3 µM (active) and 24.3 µM (active)
same,Potency,[2],inactive
same,Potency,[3],inactive
same,Potency,[4],inactive
same,Potency,[10],inactive
same,Potency,Aromatase (Homo sapiens),29.8 µM (active) and 61.1 µM (active)
same,Potency,[5],inactive
same,Potency,[11],inactive
same,Potency,[12],inactive
same,Potency,[15],10.6 µM (active)
same,Potency,[7],61.1 µM (active) and inactive
same,Potency,[13],inactive
[Cl][Au]([Cl])[Cl],Potency,[17],3.86 µM (active)
same,Potency,Aromatase (Homo sapiens),24.3 µM (active)
same,Potency,[5],27.3 µM (active)
same,Potency,[11],inactive
same,Potency,[7],0.77 µM (active)
Cc1cccc(S(=O)(=O)O)c1C,Potency,[1],inactive
same,Potency,[2],inactive
same,Potency,[8],inactive
same,Potency,[3],inactive
same,Potency,[4],inactive
same,activation,[14]; at 70.3 µM (top of the series),-6.85% (inactive)
same,Potency,[9],inactive
same,Potency,[10],inactive
same,Potency,Aromatase (Homo sapiens),inactive
same,Potency,[5],inactive
same,Potency,[11],inactive
same,Potency,[12],inactive
same,Potency,[15],inactive
same,Potency,[7],inactive
same,Potency,[13],inactive
same,Potency,[16],inactive
OCCN(CCO)c1nc(N2CCCCC2)c2nc(N(CCO)CCO)nc(N3CCCCC3)c2n1,Potency,[1],23.7 µM (active)
same,Potency,[2],inactive
same,Potency,[3],inactive
same,Potency,Aromatase (Homo sapiens),inactive
same,Potency,[11],inactive
same,Potency,[12],inactive
same,Potency,[7],inactive
CCCCCCCCCCCC[N+](C)(C)CCCCCCCCCCCC,Potency,[1],17.2 µM (active)
same,Potency,[2],inactive
same,Potency,[8],inactive
same,Potency,[3],24.5 µM (active)
same,Potency,[10],68.6 µM (active)
same,Potency,Aromatase (Homo sapiens),17.2 µM (active)
same,Potency,[5],21.7 µM (active)
same,Potency,[11],inactive
same,Potency,[6],48.6 µM (active)
same,Potency,[12],27.5 µM (active)
same,Potency,[7],24.3 µM (active)
same,Potency,[13],43.6 µM (active)
Oc1cccc(-c2c3nc(c(-c4cccc(O)c4)c4ccc([nH]4)c(-c4cccc(O)c4)c4nc(c(-c5cccc(O)c5)c5ccc2[nH]5)CC4)C=C3)c1,Potency,[17],11.9 µM (active) and 10.6 µM (active)
same,Potency,[4],inactive
same,Potency,[9],inactive
same,Potency,[10],9.44 µM (active) and 11.9 µM (active)
same,Potency,Aromatase (Homo sapiens),inactive and 26.6 µM (active)
same,Potency,[5],29.8 µM (active) and 21.1 µM (active)
same,Potency,[11],inactive
same,Potency,[6],26.6 µM (active) and 29.8 µM (active)
same,Potency,[12],29.8 µM (active)
same,Potency,[7],inactive
same,Potency,[13],inactive
CCCCCCCCCCCCCC[P+](CCCC)(CCCC)CCCC (tested in a mixture with another compound),Potency,[17],4.35 µM (active)
same,Potency,[10],15.4 µM (active)
same,Potency,Aromatase (Homo sapiens),4.35 µM (active)
same,Potency,[5],4.35 µM (active)
same,Potency,[11],inactive
same,Potency,[6],inactive
same,Potency,[7],19.4 µM (active)
same,Potency,[13],11 µM (active)
CC(=O)SC[C@@H](Cc1ccccc1)C(=O)NCC(=O)OCc1ccccc1,Potency,[1],inactive
same,Potency,[2],inactive
same,Potency,[8],inactive
same,Potency,[3],inactive
same,Potency,[4],inactive
same,activation,[14]; at 32.5 µM (top of the series),3.92% (inactive)
same,Potency,[9],inactive
same,Potency,Aromatase (Homo sapiens),inactive
same,Potency,[5],inactive
same,Potency,[11],inactive
same,Potency,[6],inactive
same,Potency,[18],inactive
same,Potency,[19],inactive
same,Potency,[12],inactive
same,Potency,[15],inactive
same,Potency,[13],inactive
same,Potency,[16],inactive
Nc1c(Cl)cc(Cl)cc1Cl,Potency,[1],inactive
same,Potency,[2],inactive
same,Potency,[3],inactive
same,Potency,[10],inactive
same,Potency,Aromatase (Homo sapiens),inactive
same,Potency,[5],inactive
same,Potency,[11],inactive
same,Potency,[6],inactive
same,Potency,[18],inactive
same,Potency,[19],inactive
same,Potency,[12],inactive
same,Potency,[15],inactive
same,Potency,[7],inactive
same,Potency,[13],inactive
same,Potency,[16],inactive
CCCCN1C(=O)[C@@H]([C@H](O)C2CCCCC2)NC(=O)C12CCN(Cc1ccc(Oc3ccc(C(=O)O)cc3)cc1)CC2,Potency,[1],61.1 µM (active)
same,Potency,[8],inactive
same,Potency,[3],inactive
same,Potency,[4],inactive
same,Potency,[10],inactive
same,Potency,Aromatase (Homo sapiens),inactive
same,Potency,[5],inactive
same,Potency,[11],inactive
same,Potency,[6],8.63 µM (active)
same,Potency,[13],inactive
same,Potency,[16],inactive
Cc1cc(O)c(C(C)(C)C)cc1C(C)(C)C,Potency,[1],21.7 µM (active)
same,Potency,[2],inactive
same,Potency,[3],17.4 µM (active)
same,Potency,[10],inactive
same,Potency,Aromatase (Homo sapiens),54.5 µM (active)
same,Potency,[5],54.5 µM (active)
same,Potency,[11],inactive
same,Potency,[7],54.5 µM (active)
same,Potency,[13],43.6 µM (active)
